Assay results: PubChem BioAssay AID624351 (Southern Research Specialized Biocontainment Screening …, 2012)
In all, about 2,400 compounds went through this assay and about 1,400 (58%) were called active. So high a share suggests a set chosen from earlier hits. Some of the results follow. Values without a mark were called inactive.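 The calls were made as follows: active = inhibition of 30% or more at any tested dose; inconclusive = primary hits over the limit that were never retested; inactive = the rest.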

experiment: ADP Hunter readout inhibition without MgcRacGAP – biochemical, coupled enzyme counter-screen, artefact control for MgcRacGAP inhibitor project, dose response (AID 624351); settings: fluorescence, no MgcRacGAP; series mostly up to 80 µM;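 also: signal is the ADP detection kit reading of free GDP without any GAP enzyme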;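 as to inhibition: 0% = median positive control wells and 100% = median negative control wells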

SMILES	IC50	inhibition
OCCN1CCN(C(=S)Nc2cccc(C(F)(F)F)c2)CC1	inactive	
COc1ccc(NC2CCCN(C(=O)CCN3Cc4ccccc4C3=O)C2)cc1 (stereo unspecified)	63 µM (active)	
COc1cc(/C=N/NC(=S)NCCN2CCOCC2)ccc1O	21.8 µM (active)	
COc1cccc(C(=O)N2CCN(C3CCN(Cc4ccccc4)CC3)CC2)c1OC	inactive	
CC(=O)N1CCN(c2ccc(NCc3cccc(C)c3)cc2)CC1	7.75 µM (active)	
COc1ccc2c(c1)-c1nc(/N=C/c3ccccc3O)sc1CC2	32.7 µM (active)	
CCC(=O)NC1=C(Cl)C(=O)C(NC(=O)CC)=C(Cl)C1=O	inactive	
O=[N+]([O-])c1ccc(N2CCN(c3ccc(O)cc3)CC2)c(Cl)c1	40.4 µM (active)	
CN=c1scc(-c2ccco2)n1/N=C/c1ccc(O)c(O)c1	43.9 µM (active)	
CCN(CC)Cc1cc(Nc2c3ccccc3nc3c4ccccc4n(C)c23)cc(CN(CC)CC)c1O	20.9 µM (active)	
Cc1cc(O)c(C)c(O)c1/C=N/NC(=O)c1cccnc1	77.5 µM (active)	
CCN(CC)CCOC(=O)c1ccc(N/C=C(/C#N)c2nc(-c3ccc(OC)c(OC)c3)cs2)cc1	inactive	
CCS(=O)(=O)NC(C)C(c1cccs1)N1CCN(c2ccc(OC)cc2)CC1 (stereo unspecified)	81.8 µM (active)	
Cc1ccc(-n2sc3cc(F)ccc3c2=O)c(C)c1	inactive	
COc1cc2c(CCNC(C)=O)c[nH]c2cc1O	50.7 µM (active)	
Cn1cccc1/C=N/N1CCN(c2ccccc2)CC1	78.7 µM (active)	
O=C(CSc1cn[nH]n1)Nc1cccc(C(=O)O)c1	inactive	
CN(C)CCCn1c(SCc2ccc(Cl)cc2)nnc1-c1ccncc1	inactive	
COc1ccc2[nH]c3c(=O)n(Cc4ccc(C(=O)N5CCC(C(N)=O)CC5)cc4)c(=S)[nH]c3c2c1	37.6 µM (active)	
CCn1c(-c2ccccc2)csc1=Nc1ccc(O)cc1	35.8 µM (active)	
COc1ccccc1Nc1n[nH]c(=S)s1	46.8 µM (active)	
COc1ccc(CNCc2cccc(OC)c2OC)cc1Br	inactive	

SMILES	IC50	inhibition
c1ccc(CC2CCN(Cc3ccccn3)CC2)cc1	inactive	
COc1ccccc1CNC(=O)C[C@@H]1C[C@H]2c3cc(N(C)C)ccc3O[C@H]2[C@H](CO)O1	inactive	
Cc1nc(N)sc1-c1ccccc1	80.8 µM (active)	
O=C(CNCC1CCCO1)Nc1ccc(N2CCCCCC2)cc1 (stereo unspecified)	inactive	
O=C(O)c1cccc(N/N=C/c2cccs2)c1	62.5 µM (active)	
Oc1cc(O)cc(-c2cc3ccc(O)cc3o2)c1	25 µM (active)	
CN1C(=O)NC(c2ccc(O)cc2)C2=C1CN(c1ccc(O)cc1)C2=O (stereo unspecified)	44.7 µM (active)	
COc1cc2c(cc1N)-c1ccc(N)cc1C2=O	16.5 µM (active)	
COc1cc(/C=N/NC(=O)c2cc3ccccc3[nH]2)ccc1O	20.8 µM (active)	
CCOC(=O)c1[nH]c2ccc(C)cc2c1N	27.2 µM (active)	
Nc1ccccc1Nc1ccccc1	34 µM (active)	
CCC(C)N1CCN(C(=O)c2cccs2)CC1 (stereo unspecified)	inactive	
COc1ccc(-n2c(=O)c3c4c(sc3n3c(=S)[nH]nc23)CCCC4)cc1	30.3 µM (active)	
COc1cc2c(cc1N)-c1ccc(N)cc1C2	36.1 µM (active)	
Cc1ccc(SCCN2CCN(Cc3ccccc3)CC2)cc1	inactive	
NNc1cc([N+](=O)[O-])cc2c1C(=O)N(Cc1ccccc1)S2=O (stereo unspecified)	inactive	
C/C=C(\C)CN1CCN(c2ccc(C)cc2)CC1	inactive	
COc1cc(/C=N/n2c(C)nc3ccccc3c2=O)ccc1O	43.1 µM (active)	
O=C(O)c1ccc(N/N=C/c2c[nH]c3ccccc23)cc1	47.5 µM (active)	
S=c1[nH]nc(-c2ccncc2)n1/N=C/c1ccccc1	39.6 µM (active)	
CC1Cc2ccccc2N1C(=O)CNCCCN(C)C (stereo unspecified)	inactive	
O=C1C(SCCO)=C(SCCO)C(=O)c2ccccc21	inactive	

SMILES	IC50	inhibition
CC(C(=O)N(C)Cc1ccccc1)N1CCN(C/C=C/c2ccccc2)CC1 (stereo unspecified)	inactive	
C#CCOCCOCCOCCNc1nc(N2CCN(C(=O)C([C@@H](C)O)n3cc([C@@H](N)CCCCN)nn3)CC2)nc(N2CCN(C(=O)[C@H](CCCN=C(N)N)n3cc(C(N)[C@@H](C)CC)nn3)CC2)n1 (stereo partly specified)	inactive	
CCOc1c(Cl)cc(CNc2ccc(N3CCCC3)cc2)cc1OC		-9.27% [at 5 µM]
Cc1ccc(C(C2=C(O)CC(C)(C)CC2=O)C2C(=O)CC(C)(C)CC2=O)s1 (stereo unspecified)	inactive	
CCOc1cc(C=NNC(=O)c2cccc(S(=O)(=O)N3CCCC3)c2)ccc1O	32.6 µM (active)	
Oc1ccc(/C=N/Nc2ccnc3cc(Cl)ccc23)cc1O	40.3 µM (active)	
O=C(N/C(=C\c1ccc(O)cc1)C(=O)N1CCCCC1)c1ccccc1	54.1 µM (active)	
N#C/C(=C\c1cccnc1)C(=O)Nc1cccc2ccccc12	inactive	
CC(C)(C)c1cc(Cl)ccc1OCCOCCN1CCCC1	inactive	
COc1ccc(O/C(=N\S(=O)(=O)c2ccccc2)c2ccccc2)cc1	46.1 µM (active)	
O=C1C(=Cc2cccc(O)c2O)SC(=S)N1CCCN1CCOCC1	inactive	
CCN(CC)c1ccc(NC(=O)CCN2C(=O)c3ccccc3S2(=O)=O)c(C)c1	inactive	
CCCCCC(=O)Nc1cc(S(=O)(=O)O)cc2cc(S(=O)(=O)O)cc(O)c12	inactive	
N#Cc1ccccc1S(=O)(=O)N1CCN(C(=O)Cc2coc3cc(O)ccc23)CC1	33.6 µM (active)	
Cc1cc(C)c2nc(C)cc(N/N=C/c3ccc(O)cc3)c2c1	32.9 µM (active)	
CCOC(=O)c1c(NC(=O)CN(C)C2CCN(C)CC2)sc(C(=O)Nc2ccccc2)c1C	inactive	
CN(C)C=NC1=NN(c2cccc(C(F)(F)F)c2)CC1	39.3 µM (active)	
CCN(CC)c1ccc(NC(=O)C2CCCC2)cc1	76.8 µM (active)	
CCc1nnc(N/N=C/c2c(C)[nH]c3ccccc23)n1N	45.9 µM (active)	
CC(/C=C/c1ccc(O)cc1)=N/O	11.8 µM (active)	
Cc1ccc(N2C(S)=C(C#N)C(=O)NC23CCCCC3)cc1	inactive	
CC1CC(=O)N(c2ccc(NCCc3ccc(O)cc3)c([N+](=O)[O-])c2)C1=O (stereo unspecified)	65.3 µM (active)	

SMILES	IC50	inhibition
COc1cc(/C=N/NC(=O)c2[nH]nc3c2CCc2ccccc2-3)ccc1O	56.5 µM (active)	
COc1ccccc1OCCCCCCN1CCOCC1	inactive	
O=C1SC(c2ccccc2)=C/C1=C\N1CCCCC1	51 µM (active)	
COc1cc(C(C)=NNC(=O)c2ccncc2)ccc1O	36.8 µM (active)	
CCOC(=O)N1CCC(N2CCN(S(=O)(=O)c3ccc4ccccc4c3)CC2)CC1	inactive	
COc1ccc2[nH]c3c(=O)n(CCCCC(=O)N4CCC(C(N)=O)CC4)c(=S)[nH]c3c2c1	53.3 µM (active)	
Cc1nc2c(=O)[nH]c(=S)[nH]c2[nH]c1=O	inactive	
O=C(CSc1ccc2ccccc2c1)N1CCN(c2ccc(O)cc2)CC1	46.5 µM (active)	
C#CCOCCOCCOCCNc1nc(N2CCN(C(=O)[C@H](CCCCN)n3cc([C@@H](N)CC(C)C)nn3)CC2)nc(N2CCN(C(=O)[C@H](CCCCN)n3cc([C@@H](N)CC(C)C)nn3)CC2)n1	inactive	
COc1ccc(N2CCN(C(=O)c3ccc(CS(=O)c4cccc(Cl)c4)o3)CC2)cc1 (stereo unspecified)	inactive	
CC(=O)Nc1n[nH]c(=S)s1	48.7 µM (active)	
COc1ccc(N2CCCC2)c(NC(=O)c2ccc([N+](=O)[O-])o2)c1	inactive	
CC(=O)N1CCN(c2ccc(N)cc2)CC1	13.5 µM (active)	
N=C1/C(=C\c2ccc(Br)o2)C(=O)N=C2SC(CC(=O)N3CCOCC3)=NN12	inactive	
CCOc1ccccc1/C=c1\sc2ncnn2c1=O	inactive	
CCOc1ccc(Nc2n[nH]c(=S)s2)cc1	42.5 µM (active)	
COc1cc(/C=C/c2sc3ccccc3[n+]2CCCS(=O)(=O)[O-])ccc1O	22.2 µM (active)	
CC1CCC/C(=C\c2ccc(O)cc2)C1=O (stereo unspecified)	22.3 µM (active)	
COc1ccc(/C=N/NC(=O)c2cccc(S(=O)(=O)N3CCCC3)c2)cc1O	55.4 µM (active)	
O=C(CNC1CCCCCC1)Nc1ccccc1N1CCOCC1	inactive	
CNC(=S)Nc1ccc(Nc2ccccc2)cc1	71.8 µM (active)	
c1ccc(-c2ccccc2OCCCCn2ccnc2)cc1	inactive	

SMILES	IC50	inhibition
CCN(CC)CCCNc1ccc2ncn3c4ccc(O)cc4c(=O)c1c23	inactive	
COc1ccc(NC2CCCN(C(=O)CCc3cccc(F)c3)C2)cc1 (stereo unspecified)	72.9 µM (active)	
CCC(=O)N1CCc2cc(S(=O)(=O)CCC(=O)NCc3ccc(C)cc3)ccc21	inactive	
CCN(CC)CCOCCOc1ccc(Cl)c2ccccc12	inactive	
COc1ccc(NC2CCCN(C(=O)CCN3CCCC3=O)C2)cc1OC (stereo unspecified)	inactive	
COc1cc(-c2ncc3ccccn23)cc(OC)c1OC	inactive	
COc1ccc(OCCOCCN2CCN(C)CC2)cc1	inactive	
O=C(Nc1ccc(N2CCCCCC2)cc1)c1ccc[nH]1	38.8 µM (active)	
COc1cc(/C=C/C(=O)OCC(=O)N2CCN(C(=O)c3ccco3)CC2)ccc1O	33.8 µM (active)	
CC1=NOC(=O)/C1=C\c1ccc(-c2ccc(Cl)c(C(=O)O)c2)o1	inactive	
Nc1cccc2c(O)cc(S(=O)(=O)O)cc12	inactive	
COc1ccc(NCC(O)COc2ccc(C(C)(C)C)cc2)cc1 (stereo unspecified)	inactive	
COc1ccc2c(c1OC)C(=O)OC2CC(=O)c1ccc(O)c(O)c1 (stereo unspecified)	58.7 µM (active)	
CC(NCc1cccc(S(=O)(=O)N(C)C)c1)c1ccc(F)cc1 (stereo unspecified)	inactive	
COc1cccc(/C=C2\C(=O)C(=O)c3ccccc32)c1	inactive	
Cc1ccc(NC(=O)CCC(=O)N/N=C/c2ccc(O)cc2)cc1	51.5 µM (active)	
CCOC(=O)c1c(C)[nH]c(C(=O)CN2CCN(CC)CC2)c1C	inactive	
Cc1nonc1C(=O)N/N=C/c1ccc(O)c(O)c1	17.7 µM (active)	
